A selection: hits, their analogues and other compounds. The true share with any hit is near 3.4%.
TEAD-YAP block = TEAD-YAP interaction inhibition, primary screen, TEAD-YAP interaction inhibitor project, luminescence, HEK-TIYL cells; inhibition, % at 9.12 µM; AID 1259422, 2018; actives 1.4% (n = 640,000); TEAD-Gal4/YAP UAS-luciferase luminescence; in the data active = inhibition above about 32%
GPR151 activ = activators of human GPR151, primary screen, cell-based, PathHunter beta-arrestin, luminescence; actives 1% (n = 650,000); activation, % at 11.2 µM; PathHunter beta-arrestin GPR151 cells; AID 1508602, 2020; in the data active = activation above about 4.9%
FBW7 act = FBW7 E3 ligase activators, primary screen, biochemical, AlphaScreen, human; F-box/WD repeat-containing protein 7 (Homo sapiens), Q969H0; AlphaScreen FBW7–phospho-cyclin E peptide binding, activator screen; normalized activity (activation), % at 26.1 µM; actives 0.13% (n = 650,000); AID 1259310, 2017; in the data active = normalized activity above about 1.9%;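 also: purified mutant Fbw7 with reduced substrate affinity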
MITF inh = MITF inhibitors, primary screen, biochemical, AlphaScreen, human; actives 0.91% (n = 650,000); AlphaScreen MITF homodimerization, bead proximity signal; Microphthalmia-associated transcription factor (Homo sapiens), O75030; inhibition, % at 2.6 µM; in the data active = inhibition above about 50%
MITF inh conf = MITF inhibitors, retest of hits, confirmation, biochemical, AlphaScreen, triplicate | shares compounds with MITF inh | AlphaScreen MITF homodimerization, biotin/His-MITF beads | AID 1259372, 2018 | inhibition, % at 2.6 µM | actives 16% (n = 4,700);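 active = inhibition above a cutoff derived from the DMSO control wells, cut at about 28% in these data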;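 also: inhibitors lower the bead chemiluminescence by keeping MITF from dimerizing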
AlphaScreen DR = AlphaScreen optical interference compounds, dose response, counter-screen, biochemical, HTS; shares compounds with MITF inh; AlphaScreen optical interference counterscreen, cell-free; IC50, µM; actives 6% (n = 480); call rule not given here
AlphaScreen intf2 = AlphaScreen optical interference compounds, counter-screen for MITF inhibitor project, biochemical, triplicate; shares compounds with MITF inh; inhibition, % at 2.6 µM; actives 7.6% (n = 4,700); LysRS AlphaScreen counterscreen, signal interference;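 active = inhibition above a cutoff derived from the DMSO control wells, cut at about 30% in these data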
GPR151 confirm = GPR151 activators, triplicate retest, confirmation, cell-based, PathHunter beta-arrestin, luminescence. shares compounds with GPR151 activ. GPR151 PathHunter beta-arrestin cells, 90 min; % of EA-reagent control over plate median. activation, % at 11.2 µM. 6,700 tested, under 10 active. AID 1508609, 2020;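 active = mean percent activation across replicates above the confirmation screen cutoff of 4.91%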
GPR119 ag = GPR119 activators in beta-arrestin cells, counter-screen for GPR151 activator project, cell-based, PathHunter beta-arrestin, luminescence, triplicate; shares compounds with GPR151 activ; 90 min; 0 = compound-well median, 100 = enzyme-acceptor control; activation, % at 11.2 µM; actives 0.3% (n = 6,700);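 active = mean percent activation in the counterscreen above 29.09%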;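 also: counterscreen on off-target GPR119 to flag nonselective hits from the GPR151 activator screen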
Large screens that a line does not name were inactive (follow-up assays come after a bar, where shown); ! = a repeat was not active.

CC1(c2ccc3ccccc3c2)NC(=O)N(CC(=O)Nc2ccc(C#N)c(Cl)c2)C1=O (stereo not given)	none
CC(C)N1CCN(Cc2ccccc2Br)CC1	MITF inh 51.1 | MITF inh conf inactive | AlphaScreen intf2 inactive
COc1cc(/C=C\c2ccc(OC)c(O)c2)cc(OC)c1	none (no result: TEAD-YAP block, FBW7 act)
Fc1cccc(CN2CCN(c3ccc(Cl)cc3)CC2)c1	none
O=[N+]([O-])c1ccc(C2OCN3COCC23)cc1 (stereo not given)	none
CCN(CC)C(=O)c1ccc(NC(=O)COc2ccc(C=O)cc2Br)cc1	none
O=P(O)(O)C(Cl)(Cl)P(=O)(O)O	MITF inh 77! | MITF inh conf 63 | AlphaScreen intf2 inactive
CCC(C)N1CCN(Cc2ccc(OC)c(OC)c2)CC1 (stereo not given)	MITF inh 64 | MITF inh conf inactive | AlphaScreen intf2 inactive
CCN1CCN(Cc2ccc(OC)cc2)CC1	none
CCC(C)N1CCN(Cc2ccccc2)CC1 (stereo not given)	MITF inh 65.7 | MITF inh conf inactive | AlphaScreen intf2 inactive
COc1ccccc1CN1CCN(Cc2ccccc2Cl)CC1	MITF inh 81.6 | MITF inh conf inactive | AlphaScreen intf2 inactive
C[C@@H]1O[C@H](C[N+](C)(C)C)C[C@H]1O	GPR151 activ 5.9! | GPR151 confirm inactive | GPR119 ag inactive
COc1cc(CN2CCN(C(C)C)C(CCO)C2)cc(Cl)c1OC (stereo not given)	none
O=C(COc1ccccc1)N1CCN(Cc2cccnc2)CC1	MITF inh 81 | MITF inh conf inactive | AlphaScreen intf2 inactive
CCc1ccc(CN2CCN(C(C)C)CC2)cc1	MITF inh 81.0 | MITF inh conf 29.4 | AlphaScreen DR inactive | AlphaScreen intf2 inactive
COc1ccc(OCC#CCN2CCNCC2)cc1	MITF inh 59.3 | MITF inh conf inactive | AlphaScreen intf2 inactive
Cc1ccc(CN2CCN(C(C)C)CC2)cc1	MITF inh 53.9 | MITF inh conf inactive | AlphaScreen intf2 inactive
CC(=O)c1ccc(N2CCN(Cc3ccc(F)cc3)CC2)cc1	none
CCOC(=O)C1C2NC(=S)N(c3cccc(C)c3)C1(C)Oc1ccc(OC)cc12 (stereo not given)	MITF inh 59 | MITF inh conf 50 | AlphaScreen intf2 35
CCOC(=O)C1C2NC(=S)N(c3ccc(C)cc3)C1(C)Oc1c(OCC)cccc12 (stereo not given)	MITF inh 52.6 | MITF inh conf 40.7 | AlphaScreen intf2 inactive
COc1ccc(Br)cc1CN1CCN(C(=O)COc2cccc(C)c2)CC1	MITF inh 58 | MITF inh conf inactive | AlphaScreen intf2 inactive
COc1cc(OC)cc(C(=O)NC(=S)N2CC3CC(C2)c2cccc(=O)n2C3)c1 (stereo not given)	GPR151 activ 7.5 | GPR151 confirm inactive | GPR119 ag inactive
CC(=O)Nc1ccc(S(=O)(=O)N2CC3CC(C2)c2cccc(=O)n2C3)cc1 (stereo not given)	none
O=C(COc1ccccc1Cl)N1CCN(Cc2ccccc2)CC1	none
CC(=O)c1ccc(N2CCN(Cc3cccc(C)c3)CC2)cc1	none

Assay outcomes as filed in PubChem.
